Measurements reported in PubChem BioAssay (NCI).
Several values for one entry are separate records, joined by “and”; a condition that tells them apart may be missing. Equal entries are not always repeated. About 79,000 compounds went through this panel and 15% of them were active in at least one assay; those are over-represented in the sample as a whole. Some structures have more than one record in an assay (separate samples or runs), and their calls can disagree. Activity calls are given as the source filed them. Rule as the data show it: active = growth inhibition above about 70%; inactive = the rest.

How the values were obtained:
[1] = NCI Yeast Anticancer Drug Screen. Data for the mec2-1 strain (AID 157); settings: S. cerevisiae mec2-1 strain, stronger effect = higher value
Outline: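 Vehicle-treated cultures served as reference for growth inhibition of compound-exposed mec2-1 yeast.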

[2] = NCI Yeast Anticancer Drug Screen. Data for the sgs1 mgt1 strain (AID 161);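 also: 0% = growth of cultures given vehicle only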; settings: S. cerevisiae sgs1 mgt1 strain, stronger effect = higher value
Outline: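 Mutant yeast exposed to compound; growth scored against vehicle-only wells.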

[3] = NCI Yeast Anticancer Drug Screen. Data for the CLN2oe strain (AID 163);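 also: 0% = growth of vehicle-only control cultures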; settings: S. cerevisiae CLN2oe strain, stronger effect = higher value
Outline: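 Inhibition relative to vehicle-treated yeast is reported. Cells: strain with genetic alteration in cell-cycle control, grown with compound.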

[4] = NCI Yeast Anticancer Drug Screen. Data for the cln2 rad14 strain (AID 165);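 also: 0% = growth equal to vehicle treated cultures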; settings: S. cerevisiae cln2 rad14 strain, stronger effect = higher value
Outline: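 Each compound was tested on cln2 rad14 yeast. Inhibition of growth was calculated against vehicle-exposed controls.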

[5] = NCI Yeast Anticancer Drug Screen. Data for the bub3 strain (AID 167); settings: S. cerevisiae bub3 mutant strain, stronger effect = higher value
Outline: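 In this screen, a yeast mutant lacking normal mitotic checkpoint function is challenged with compound. Relative growth versus vehicle gives the inhibition value.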

[6] = NCI Yeast Anticancer Drug Screen. Data for the wt2 strain (AID 169);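 also: 0% = growth of vehicle-treated yeast cultures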; settings: S. cerevisiae wt2 strain growth inhibition, stronger effect = higher value
Outline: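 Inhibition of yeast growth was determined after compound treatment, normalised to controls receiving only vehicle.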

[7] = NCI Yeast Anticancer Drug Screen. Data for the mlh1 strain (AID 171);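 also: 0% = growth of vehicle-treated control cultures of the same strain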; settings: S. cerevisiae mlh1 strain growth inhibition, stronger effect = higher value
Outline: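 Vehicle-normalised growth inhibition of a repair- or checkpoint-altered yeast strain following compound treatment.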

[8] = NCI Yeast Anticancer Drug Screen. Data for the sgs1 strain (AID 173);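 also: 0% = growth of vehicle-only control cultures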; settings: S. cerevisiae sgs1 mutant, stronger effect = higher value
Outline: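 Screen format: yeast with repair or checkpoint alterations, compound exposure, growth read relative to vehicle.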

[9] = NCI Yeast Anticancer Drug Screen. Data for the mlh1 rad18 strain (AID 175); settings: S. cerevisiae mlh1 rad18 strain growth inhibition, stronger effect = higher value
Outline: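 Vehicle-treated cultures served as the reference for growth inhibition in a yeast strain carrying DNA damage repair alterations exposed to each compound.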

[10] = NCI Yeast Anticancer Drug Screen. Data for the rad18 strain (AID 177); settings: S. cerevisiae rad18 mutant growth inhibition, stronger effect = higher value
Outline: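 Test articles were incubated with altered yeast defective in DNA damage repair. Results are given as inhibition of growth versus vehicle.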

[11] = NCI Yeast Anticancer Drug Screen. Data for the rad52 strain (AID 147);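 also: 0% = growth of vehicle-treated control cultures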; settings: S. cerevisiae rad52 mutant growth inhibition, stronger effect = higher value
Outline: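 Vehicle-treated cultures served as the reference for growth inhibition of compound-exposed yeast bearing a DNA repair mutation.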

[12] = NCI Yeast Anticancer Drug Screen. Data for the wt1 strain (AID 149);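 also: 0% = growth of vehicle-treated wt1 cultures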; settings: S. cerevisiae wt1 strain (SPY 50644) growth inhibition, stronger effect = higher value
Outline: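 wt1 strain grown with compound or vehicle; inhibition taken from the growth difference.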

[13] = NCI Yeast Anticancer Drug Screen. Data for the mgt1 strain (AID 153); settings: S. cerevisiae mgt1 mutant growth inhibition, stronger effect = higher value
Outline: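 mgt1 strain exposed; growth vs vehicle control recorded as inhibition.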

[14] = NCI Yeast Anticancer Drug Screen. Data for the rad14 strain (AID 159);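 also: 0% = growth of vehicle-treated control cultures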; settings: S. cerevisiae rad14 strain growth inhibition, stronger effect = higher value
Outline: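 DNA repair-defective yeast, compound-exposed; % growth inhibition derived by comparison with vehicle-treated controls.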

[15] = NCI Yeast Anticancer Drug Screen. Data for the rad50 strain (AID 155);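 also: 0% = growth of vehicle-only cultures of the same strain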; settings: S. cerevisiae rad50 strain growth inhibition, stronger effect = higher value
Outline: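 DNA repair mutant yeast, compound exposure, growth read-out; inhibition is taken relative to vehicle.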

[16] = at 5.0 µM (retest, dose inferred, filed as 0.5)
[17] = at 50.0 µM (retest, dose inferred, filed as 5.0)

Measured: growth inhibition

S=c1[nH]c2cc3ccccc3cc2[nH]1
inactive: [1]; [16] -3% | [1]; at 11.0 µM -8% | [1]; at 33.0 µM 1% | [1]; [17] 17% | [1]; at 50.0 µM 45.6% | [1]; at 100.0 µM 24% | [2]; [16] -5% | [2]; [17] 15% | [2]; at 50.0 µM 68.8% | [3]; at 1.2 µM -13% | [3]; at 3.7 µM -18% | [3]; at 11.0 µM -3% | [3]; at 33.0 µM -7% | [3]; at 100.0 µM 18% | [4]; [16] 34% | [4]; [17] 57% | [4]; at 50.0 µM 43.6% | [5]; at 1.2 µM -7% | [5]; at 3.7 µM 15% | [5]; [16] -4% | [5]; at 11.0 µM -9% | [5]; at 33.0 µM 7% | [5]; at 50.0 µM 68.9% | [5]; at 100.0 µM 40% | [6]; at 1.2 µM -55% | [6]; at 3.7 µM -50% | [6]; at 11.0 µM -46% | [6]; at 33.0 µM -19% | [6]; at 100.0 µM -3% | [7]; at 1.2 µM -13% | [7]; at 3.7 µM -7% | [7]; at 11.0 µM -4% | [7]; at 33.0 µM 14% | [7]; at 100.0 µM 34% | [8]; at 1.2 µM -27% | [8]; at 3.7 µM -8% | [8]; at 11.0 µM -4% | [8]; at 33.0 µM 20% | [8]; at 100.0 µM 25% | [9]; [16] 9% | [9]; at 50.0 µM 67.6% | [10]; at 1.2 µM -9% | [10]; at 3.7 µM 2% | [10]; at 11.0 µM 11% | [10]; at 33.0 µM 18% | [10]; at 100.0 µM 17%
active: [5]; [17] 83% | [9]; [17] 78%

S=c1sc2c(s1)SCCS2
-2% (inactive) and 75.5% (active): [2]; at 50.0 µM
inactive: [11]; at 1.2 µM 1% | [11]; at 3.7 µM 1% | [11]; at 11.0 µM 4% | [11]; at 33.0 µM 5% | [11]; at 100.0 µM 7% | [12]; at 1.2 µM -1% | [12]; at 3.7 µM 1% | [12]; at 11.0 µM 1% | [12]; at 33.0 µM 0% | [12]; at 100.0 µM 2% | [13]; at 1.2 µM -2% | [13]; at 3.7 µM -1% | [13]; at 11.0 µM 18% | [13]; at 33.0 µM -14% | [13]; at 100.0 µM 5% | [1]; at 1.2 µM 2% | [1]; at 3.7 µM 2% | [1]; [16] -11% | [1]; at 11.0 µM -1% | [1]; at 33.0 µM -2% | [1]; [17] 23% | [1]; at 50.0 µM 5.65% and 50% | [1]; at 100.0 µM 0% | [14]; at 1.2 µM 1% | [14]; at 3.7 µM -4% | [14]; at 11.0 µM -2% | [14]; at 33.0 µM -1% | [14]; at 100.0 µM 5% | [2]; [16] -8% | [2]; [17] 54% | [3]; at 1.2 µM 0% | [3]; at 3.7 µM 0% | [3]; at 11.0 µM -2% | [3]; at 33.0 µM -4% | [3]; at 100.0 µM 0% | [4]; [16] -14% | [4]; [17] 32% | [4]; at 50.0 µM 7.95% and 60.4% | [5]; at 1.2 µM 1% | [5]; at 3.7 µM 2% | [5]; [16] -20% | [5]; at 11.0 µM 6% | [5]; at 33.0 µM 5% | [5]; [17] 49% | [5]; at 50.0 µM 20.4% and 64.8% | [5]; at 100.0 µM 4% | [6]; at 1.2 µM 1% | [6]; at 3.7 µM 2% | [6]; at 11.0 µM 2% | [6]; at 33.0 µM 3% | [6]; at 100.0 µM 4% | [7]; at 1.2 µM 1% | [7]; at 3.7 µM -2% | [7]; at 11.0 µM 5% | [7]; at 33.0 µM 1% | [7]; at 100.0 µM 3% | [8]; at 1.2 µM -1% | [8]; at 3.7 µM -1% | [8]; at 11.0 µM 0% | [8]; at 33.0 µM 0% | [8]; at 100.0 µM 3% | [9]; [16] 46% | [9]; [17] 59% | [9]; at 50.0 µM 20.8% and 57.5% | [10]; at 1.2 µM -4% | [10]; at 3.7 µM -3% | [10]; at 11.0 µM -2% | [10]; at 33.0 µM -15% | [10]; at 100.0 µM 6%

CC(C)(CCCCC(C)(C)[N+](C)(C)C)[N+](C)(C)C
inactive: [11]; at 1.2 µM -4% | [11]; at 3.7 µM -6% | [11]; at 11.0 µM -5% | [11]; at 33.0 µM -10% | [11]; at 100.0 µM -1% | [12]; at 1.2 µM -2% | [12]; at 3.7 µM 0% | [12]; at 11.0 µM -1% | [12]; at 33.0 µM -1% | [12]; at 100.0 µM 1% | [13]; at 1.2 µM -4% | [13]; at 3.7 µM -3% | [13]; at 11.0 µM -4% | [13]; at 33.0 µM -16% | [13]; at 100.0 µM -2% | [15]; at 1.2 µM -10% | [15]; at 3.7 µM -18% | [15]; [16] 4% | [15]; at 11.0 µM -25% | [15]; at 33.0 µM -4% | [15]; [17] 54% | [15]; at 100.0 µM -2% | [1]; at 1.2 µM 0% | [1]; at 3.7 µM 1% | [1]; [16] 21% | [1]; at 11.0 µM 0% | [1]; at 33.0 µM 1% | [1]; [17] 42% | [1]; at 100.0 µM -1% | [14]; at 1.2 µM -2% | [14]; at 3.7 µM -2% | [14]; at 11.0 µM -4% | [14]; at 33.0 µM -4% | [14]; at 100.0 µM -2% | [2]; [16] 0% | [2]; [17] 31% | [3]; at 1.2 µM -4% | [3]; at 3.7 µM -2% | [3]; at 11.0 µM 2% | [3]; at 33.0 µM -3% | [3]; at 100.0 µM -1% | [4]; [16] 44% | [4]; [17] 52% | [5]; at 1.2 µM -1% | [5]; at 3.7 µM 0% | [5]; [16] -1% | [5]; at 11.0 µM -1% | [5]; at 33.0 µM 0% | [5]; at 100.0 µM 0% | [6]; at 1.2 µM -2% | [6]; at 3.7 µM -2% | [6]; at 11.0 µM -5% | [6]; at 33.0 µM -5% | [6]; at 100.0 µM -1% | [7]; at 1.2 µM 1% | [7]; at 3.7 µM 1% | [7]; at 11.0 µM 0% | [7]; at 33.0 µM 0% | [7]; at 100.0 µM -1% | [8]; at 1.2 µM -1% | [8]; at 3.7 µM 1% | [8]; at 11.0 µM -2% | [8]; at 33.0 µM 0% | [8]; at 100.0 µM 0% | [9]; [16] 10% | [9]; [17] 35% | [10]; at 1.2 µM -4% | [10]; at 3.7 µM 0% | [10]; at 11.0 µM -2% | [10]; at 33.0 µM -3% | [10]; at 100.0 µM -3%
active: [15]; at 50.0 µM 85.2% | [1]; at 50.0 µM 88.5% | [2]; at 50.0 µM 89.1% | [4]; at 50.0 µM 87.2% | [5]; [17] 98% | [5]; at 50.0 µM 85.5% | [9]; at 50.0 µM 91.5%
